PubChem BioAssay (EPA / NIEHS)
Calls of active or inactive are those of the source. Rule for the calls: active = hit-call score of the fitted dose curve at least 0.9, where 1 is the maximum; inactive = score below 0.9.

Tests used:
[1] = read-out: Tumor necrosis factor receptor superfamily member 6 (Homo sapiens) (UniProt P25445); assay: LTEA_HepaRG_FAS: Life Technologies and Expression Analysis (LTEA) Assay for Fas cell surface death receptor (FAS) using HepaRG (AID 2283447); details: mRNA level, 48 h; actives raise or lower the signal
Procedure, shortened: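 FAS transcript level was measured by TaqMan qRT-PCR against three housekeeping genes after 48 h chemical exposure. Cells were HepaRG, 0.5% DMSO vehicle, with a top concentration of 100 uM and half-log dilutions over eight points, in duplicate.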

[2] = read-out: Fatty acid synthase (Homo sapiens) (UniProt P49327); assay: LTEA_HepaRG_FASN: Life Technologies and Expression Analysis (LTEA) Assay for Fatty Acid Synthase (FASN) using HepaRG (AID 2283448); details: mRNA level, 48 h; actives raise or lower the signal
Procedure, shortened: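 Cells were plated, cultured 48 h, switched to serum-free induction medium, then dosed in duplicate (max 100 uM, half-log dilutions, 0.5% DMSO) for 48 h. RNA was then isolated and FASN quantified by qRT-PCR.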

[3] = read-out: Cyclin D2 (CCND2), CCND2 (gene 894); assay: LTEA_HepaRG_CCND2: Life Technologies and Expression Analysis (LTEA) Assay for Cyclin D2 (CCND2) using HepaRG (AID 2283449); details: mRNA level, 48 h; actives raise or lower the signal
Procedure, shortened: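 CCND2 transcript levels, quantified by qRT-PCR and normalised to three housekeeping genes, were fitted bidirectionally against 0.5% DMSO. HepaRG cultures were dosed 48 h in duplicate with an 8-point half-log series up to 100 uM.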

[4] = read-out: Cyclin Dependent Kinase Inhibitor 1A (CDKN1A), CDKN1A (gene 1026); assay: LTEA_HepaRG_CDKN1A: Life Technologies and Expression Analysis (LTEA) Assay for Cyclin Dependent Kinase Inhibitor 1A (CDKN1A) using HepaRG (AID 2283450); details: mRNA level, 48 h; actives raise or lower the signal
Procedure, shortened: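 Differentiated human HepaRG cells, pre-cultured 48 h, were exposed in duplicate for 48 h in serum-free induction medium to eight half-log concentrations up to 100 uM (0.5% DMSO). CDKN1A mRNA was measured by qRT-PCR, normalized to ACTB/GAPDH/POLR2A, bidirectionally fitted versus DMSO.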

[5] = read-out: Cyclin D1 (CCND1), CCND1 (gene 595); assay: LTEA_HepaRG_CCND1: Life Technologies and Expression Analysis (LTEA) Assay for Cyclin D1 (CCND1) using HepaRG (AID 2283451); details: mRNA level, 48 h; actives raise or lower the signal
Procedure, shortened: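 Differentiated human HepaRG cells in serum-free induction medium were exposed 48 h to eight half-log concentrations up to 100 uM in 0.5% DMSO; mRNA quantified by TaqMan qRT-PCR, normalized to ACTB, GAPDH, POLR2A, fitted bidirectionally versus DMSO.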

[6] = read-out: catalase (CAT), CAT (gene 847); assay: LTEA_HepaRG_CAT: Life Technologies and Expression Analysis (LTEA) Assay for catalase (CAT) using HepaRG (AID 2283452); details: mRNA level, 48 h; actives raise or lower the signal
Procedure, shortened: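 Expression of CAT was quantified by TaqMan qRT-PCR with ACTB/GAPDH/POLR2A normalization after 48 h chemical exposure of HepaRG. Eight-point half-log series, top 100 uM, in 0.5% DMSO; gain or loss fitted against vehicle.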

[7] = read-out: Cytochrome P450 (CYP1A1), CYP1A1 (gene 1543); assay: LTEA_HepaRG_CYP1A1: Life Technologies and Expression Analysis (LTEA) Assay for Cytochrome P450 (CYP1A1) using HepaRG (AID 2283454); details: mRNA level, 48 h; actives raise or lower the signal
Procedure, shortened: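 Differentiated HepaRG cells in serum-free induction medium were exposed in duplicate for 48 h to eight half-log concentrations up to 100 uM in 0.5% DMSO. CYP1A1 mRNA was quantified by TaqMan qRT-PCR, normalized to ACTB, GAPDH and POLR2A.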

[8] = read-out: CFLAR gene, CFLAR (gene 8837); assay: LTEA_HepaRG_CFLAR: Life Technologies and Expression Analysis (LTEA) Assay for CFLAR gene using HepaRG (AID 2283455); details: mRNA level, 48 h; actives raise or lower the signal
Procedure, shortened: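 Transcript level by qRT-PCR (normalized to ACTB, GAPDH and POLR2A) after 48 h chemical exposure of HepaRG cells, top concentration 100 uM with half-log steps, 0.5% DMSO vehicle, duplicates; fitted bidirectionally against DMSO baseline.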

[9] = read-out: Forkhead box O1 (FOXO1), FOXO1 (gene 2308); assay: LTEA_HepaRG_FOXO1: Life Technologies and Expression Analysis (LTEA) Assay for Forkhead box O1 (FOXO1) using HepaRG (AID 2283456); details: mRNA level, 48 h; actives raise or lower the signal
Procedure, shortened: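 FOXO1 transcript quantified by qRT-PCR after 48 h chemical exposure (top 100 uM, half-log steps, 0.5% DMSO) of HepaRG cells, housekeeping-normalized (ACTB/GAPDH/POLR2A). Changes fitted in both directions relative to vehicle.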

[10] = read-out: growth arrest and DNA damage 45 (GADD45A), GADD45A (gene 1647); assay: LTEA_HepaRG_GADD45A: Life Technologies and Expression Analysis (LTEA) Assay for growth arrest and DNA damage 45 (GADD45A) using HepaRG (AID 2283458); details: mRNA level, 48 h; actives raise or lower the signal
Procedure, shortened: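 Transcript induction or loss, quantified by TaqMan qRT-PCR against three housekeeping genes, is the read-out. HepaRG cells received chemicals for 48 h across eight half-log concentrations from 100 uM in 0.5% DMSO; gain and loss fitted relative to DMSO.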

[11] = read-out: Forkhead box O3 (FOXO3), FOXO3 (gene 2309); assay: LTEA_HepaRG_FOXO3: Life Technologies and Expression Analysis (LTEA) Assay for Forkhead box O3 (FOXO3) using HepaRG (AID 2283459); details: mRNA level, 48 h; actives raise or lower the signal
Procedure, shortened: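 FOXO3 transcript measured by qRT-PCR (normalized to ACTB, GAPDH, POLR2A) after 48 h exposure of HepaRG cells in serum-free induction medium. Duplicates, eight half-log concentrations up to 100 uM, 0.5% DMSO; gain or loss fitted against DMSO.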

[12] = read-out: ABC Transporter (ABCB1), ABCB1 (gene 5243); assay: LTEA_HepaRG_ABCB1: Life Technologies and Expression Analysis (LTEA) Assay for ABC Transporter (ABCB1) using HepaRG (AID 2283460); details: mRNA level, 48 h; actives raise or lower the signal
Procedure, shortened: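 ABCB1 transcript level measured by TaqMan qRT-PCR against three housekeeping genes after 48 h chemical exposure of differentiated HepaRG cells. Top concentration 100 uM, half-log steps, eight points, 0.5% DMSO vehicle; bidirectional fit relative to DMSO.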

[13] = read-out: growth arrest and DNA damage 45 (GADD45B), GADD45B (gene 4616); assay: LTEA_HepaRG_GADD45B: Life Technologies and Expression Analysis (LTEA) Assay for growth arrest and DNA damage 45 (GADD45B) using HepaRG (AID 2283461); details: mRNA level, 48 h; actives raise or lower the signal
Procedure, shortened: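 Differentiated HepaRG cells, plated 48 h then switched to serum-free induction medium, were exposed 48 h in duplicate to eight half-log concentrations from 100 uM in 0.5% DMSO; mRNA quantified by qRT-PCR, normalized to ACTB/GAPDH/POLR2A, bidirectional fit versus DMSO.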

[14] = read-out: ABC Transporter (ABCB11), ABCB11 (gene 8647); assay: LTEA_HepaRG_ABCB11: Life Technologies and Expression Analysis (LTEA) Assay for ABC Transporter (ABCB11) using HepaRG (AID 2283463); details: mRNA level, 48 h; actives raise or lower the signal
Procedure, shortened: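 ABCB11 transcript levels quantified by TaqMan qRT-PCR against three housekeeping genes after 48 h chemical exposure of HepaRG cultures. Concentrations up to 100 uM in half-log steps, 0.5% DMSO vehicle; both induction and suppression scored.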

[15] = read-out: ABC Transporter (ABCC2), ABCC2 (gene 1244); assay: LTEA_HepaRG_ABCC2: Life Technologies and Expression Analysis (LTEA) Assay for ABC Transporter (ABCC2) using HepaRG (AID 2283464); details: mRNA level, 48 h; actives raise or lower the signal
Procedure, shortened: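 HepaRG cells were plated 48 h, switched to serum-free induction medium, then exposed in duplicate for 48 h to 8 concentrations (top 100 uM, half-log steps, 0.5% DMSO). ABCC2 mRNA was measured by qRT-PCR normalized to ACTB/GAPDH/POLR2A; bidirectional fitting versus DMSO.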

[16] = read-out: ATP-citrate lyase (ACLY), ACLY (gene 47); assay: LTEA_HepaRG_ACLY: Life Technologies and Expression Analysis (LTEA) Assay for ATP-citrate lyase (ACLY) using HepaRG (AID 2283466); details: mRNA level, 48 h; actives raise or lower the signal
Procedure, shortened: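 ACLY mRNA quantified by qRT-PCR on Fluidigm arrays against three housekeeping genes, after 48 h chemical treatment of HepaRG cells (top concentration 100 uM, half-log steps, 0.5% DMSO vehicle). Up- or down-regulation fitted relative to DMSO.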

[17] = read-out: flavin-containing dimethylaniline monooxygenases 3 (FMO3), FMO3 (gene 2328); assay: LTEA_HepaRG_FMO3: Life Technologies and Expression Analysis (LTEA) Assay for flavin-containing dimethylaniline monooxygenases 3 (FMO3) using HepaRG (AID 2283453); details: mRNA level, 48 h; actives raise or lower the signal
Procedure, shortened: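 FMO3 transcript quantified by TaqMan qRT-PCR against three housekeeping genes after 48 h chemical exposure of HepaRG cells. Eight-point half-log series, top 100 uM, 0.5% DMSO vehicle; phenobarbital 1mM induction control; up- or down-regulation fitted.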

[18] = read-out: ABC Transporter (ABCC3), ABCC3 (gene 8714); assay: LTEA_HepaRG_ABCC3: Life Technologies and Expression Analysis (LTEA) Assay for ABC Transporter (ABCC3) using HepaRG (AID 2283462); details: mRNA level, 48 h; actives raise or lower the signal
Procedure, shortened: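 HepaRG cells in serum-free induction medium were exposed for 48 h in duplicate to 8-point half-log concentrations topping at 100 uM in 0.5% DMSO. ABCC3 mRNA was measured by qRT-PCR normalized to ACTB, GAPDH and POLR2A, with bidirectional fitting versus DMSO.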

[19] = read-out: Broad substrate specificity ATP-binding cassette transporter ABCG2 (Homo sapiens) (UniProt Q9UNQ0); assay: LTEA_HepaRG_ABCG2: Life Technologies and Expression Analysis (LTEA) Assay for ABC Transporter (ABCG2) using HepaRG (AID 2283465); details: mRNA level, 48 h; actives raise or lower the signal
Procedure, shortened: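 ABCG2 transcript was quantified by TaqMan qRT-PCR against three housekeeping genes in HepaRG cells. Cells were treated in duplicate for 48 h across an 8-point half-log series up to 100 uM, with 0.5% DMSO vehicle. Gain or loss versus DMSO was fit.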

[20] = CEETOX_H295R_TESTO: CeeTox H295R High-throughput Steroidogenesis Assay for Testosterone (TESTO) (AID 2283457); details: actives raise or lower the signal
Procedure, shortened: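 H295R human adrenal cells in DMEM/F12 with ITS+ and Nu-Serum, exposed to chemicals for 48 h. Testosterone in medium measured by MTBE extraction, reverse-phase HPLC-MS/MS; bidirectional fit versus DMSO baseline. MTT viability checked in same wells.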

Measured: AC50

Fatty acid synthase (Homo sapiens), sequence (P49327 whole entry, looked up): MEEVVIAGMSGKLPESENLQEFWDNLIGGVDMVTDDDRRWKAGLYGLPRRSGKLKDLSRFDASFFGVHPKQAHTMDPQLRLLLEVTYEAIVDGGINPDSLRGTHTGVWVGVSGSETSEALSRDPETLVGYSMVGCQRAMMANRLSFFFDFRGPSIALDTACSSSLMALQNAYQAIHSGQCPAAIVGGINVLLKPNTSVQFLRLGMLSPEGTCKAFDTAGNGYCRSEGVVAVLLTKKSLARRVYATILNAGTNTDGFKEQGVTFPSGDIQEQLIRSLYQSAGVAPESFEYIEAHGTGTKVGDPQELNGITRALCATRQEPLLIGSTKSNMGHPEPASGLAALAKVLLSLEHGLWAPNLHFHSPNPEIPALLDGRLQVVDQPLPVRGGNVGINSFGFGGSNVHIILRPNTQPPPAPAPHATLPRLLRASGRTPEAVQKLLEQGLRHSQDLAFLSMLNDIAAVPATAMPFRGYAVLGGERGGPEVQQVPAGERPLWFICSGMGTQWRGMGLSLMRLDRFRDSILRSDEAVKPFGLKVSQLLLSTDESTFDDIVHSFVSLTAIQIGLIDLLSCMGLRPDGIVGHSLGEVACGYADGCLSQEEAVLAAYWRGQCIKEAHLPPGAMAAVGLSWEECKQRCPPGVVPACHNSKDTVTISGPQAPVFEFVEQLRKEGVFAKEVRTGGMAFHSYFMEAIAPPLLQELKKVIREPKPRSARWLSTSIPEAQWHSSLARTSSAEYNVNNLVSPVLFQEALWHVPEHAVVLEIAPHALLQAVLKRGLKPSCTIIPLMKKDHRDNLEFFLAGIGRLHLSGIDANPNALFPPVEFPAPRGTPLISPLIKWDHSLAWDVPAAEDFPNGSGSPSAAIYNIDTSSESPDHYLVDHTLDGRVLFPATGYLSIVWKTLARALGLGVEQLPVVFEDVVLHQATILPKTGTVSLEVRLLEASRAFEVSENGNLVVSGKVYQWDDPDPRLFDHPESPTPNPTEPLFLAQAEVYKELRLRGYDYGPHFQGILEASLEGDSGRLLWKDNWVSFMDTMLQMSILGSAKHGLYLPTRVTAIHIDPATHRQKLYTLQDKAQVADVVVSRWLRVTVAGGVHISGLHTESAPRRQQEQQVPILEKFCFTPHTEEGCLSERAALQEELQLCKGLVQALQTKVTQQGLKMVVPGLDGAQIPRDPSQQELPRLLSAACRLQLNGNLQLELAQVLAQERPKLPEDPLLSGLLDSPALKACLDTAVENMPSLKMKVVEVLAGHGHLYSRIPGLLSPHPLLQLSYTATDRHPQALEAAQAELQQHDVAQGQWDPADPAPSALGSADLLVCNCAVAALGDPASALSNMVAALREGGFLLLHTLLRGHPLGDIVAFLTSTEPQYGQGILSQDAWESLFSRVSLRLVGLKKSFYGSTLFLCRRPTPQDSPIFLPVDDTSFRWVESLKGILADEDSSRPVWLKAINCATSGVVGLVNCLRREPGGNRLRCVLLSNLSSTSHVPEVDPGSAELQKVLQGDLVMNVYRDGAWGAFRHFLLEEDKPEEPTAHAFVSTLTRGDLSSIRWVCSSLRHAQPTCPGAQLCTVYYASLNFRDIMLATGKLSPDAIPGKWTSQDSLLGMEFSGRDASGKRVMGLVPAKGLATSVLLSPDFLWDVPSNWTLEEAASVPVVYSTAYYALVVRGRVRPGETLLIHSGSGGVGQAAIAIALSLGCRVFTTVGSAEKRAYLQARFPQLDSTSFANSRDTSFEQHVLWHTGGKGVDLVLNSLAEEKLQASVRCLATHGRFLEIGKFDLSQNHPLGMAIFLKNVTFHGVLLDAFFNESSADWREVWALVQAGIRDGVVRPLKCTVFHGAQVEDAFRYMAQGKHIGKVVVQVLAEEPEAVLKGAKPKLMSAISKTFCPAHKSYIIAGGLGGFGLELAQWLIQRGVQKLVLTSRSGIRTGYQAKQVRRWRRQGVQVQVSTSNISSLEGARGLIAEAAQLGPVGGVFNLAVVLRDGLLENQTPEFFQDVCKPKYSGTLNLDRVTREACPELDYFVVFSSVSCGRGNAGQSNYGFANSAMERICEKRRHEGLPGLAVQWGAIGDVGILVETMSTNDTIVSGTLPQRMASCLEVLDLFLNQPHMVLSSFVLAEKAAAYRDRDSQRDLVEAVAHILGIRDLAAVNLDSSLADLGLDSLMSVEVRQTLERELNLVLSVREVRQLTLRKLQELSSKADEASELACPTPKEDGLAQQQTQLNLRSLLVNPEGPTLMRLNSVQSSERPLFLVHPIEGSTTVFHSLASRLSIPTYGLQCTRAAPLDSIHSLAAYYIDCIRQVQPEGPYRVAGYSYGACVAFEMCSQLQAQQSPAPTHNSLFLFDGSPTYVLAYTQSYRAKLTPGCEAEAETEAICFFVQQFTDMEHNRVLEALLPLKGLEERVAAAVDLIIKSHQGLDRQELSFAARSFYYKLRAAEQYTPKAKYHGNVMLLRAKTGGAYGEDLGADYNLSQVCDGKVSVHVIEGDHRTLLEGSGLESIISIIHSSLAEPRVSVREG
Broad substrate specificity ATP-binding cassette transporter ABCG2 (Homo sapiens), sequence (Q9UNQ0 whole entry, looked up): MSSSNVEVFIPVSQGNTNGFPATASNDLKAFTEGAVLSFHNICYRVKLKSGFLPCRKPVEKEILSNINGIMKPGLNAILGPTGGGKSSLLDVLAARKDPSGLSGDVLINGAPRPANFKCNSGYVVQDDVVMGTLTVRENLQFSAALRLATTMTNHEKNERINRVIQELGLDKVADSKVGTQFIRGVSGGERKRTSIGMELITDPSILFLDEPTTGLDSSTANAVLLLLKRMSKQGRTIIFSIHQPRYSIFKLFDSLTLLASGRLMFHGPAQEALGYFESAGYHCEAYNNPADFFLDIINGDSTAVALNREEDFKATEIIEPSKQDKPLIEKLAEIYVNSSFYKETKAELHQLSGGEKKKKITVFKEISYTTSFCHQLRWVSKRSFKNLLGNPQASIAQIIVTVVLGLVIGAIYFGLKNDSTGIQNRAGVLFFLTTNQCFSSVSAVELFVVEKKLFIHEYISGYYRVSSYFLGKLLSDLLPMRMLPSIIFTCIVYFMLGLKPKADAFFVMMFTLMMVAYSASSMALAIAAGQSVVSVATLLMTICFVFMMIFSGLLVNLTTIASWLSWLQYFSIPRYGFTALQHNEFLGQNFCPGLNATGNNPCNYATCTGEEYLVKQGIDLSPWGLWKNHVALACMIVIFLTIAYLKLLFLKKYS

CC(CO)OC(C)CO (stereo not given) (tested in a mixture with another compound)
active: [7] 50 µM
inactive: [1] | [2] | [3] | [4] | [5] | [6] | [8] | [9] | [10] | [11] | [12] | [13] | [14] | [15] | [16]

CC(=O)OCCOCCOCCOC(C)=O
inactive: [1] | [2] | [3] | [4] | [6] | [17] | [7] | [8] | [9] | [10] | [11] | [12] | [13] | [18] | [14] | [15] | [16]

CCCCCC(=O)O
active: [7] 70 µM
inactive: [1] | [2] | [3] | [4] | [6] | [17] | [8] | [9] | [11] | [12] | [13] | [14] | [15] | [19] | [16]

COc1ccc(C)cc1N
inactive: [1] | [2] | [3] | [4] | [6] | [7] | [8] | [9] | [20] | [11] | [12] | [13] | [18] | [14] | [15] | [16]
